For 40 compounds, Percent Effect results are on record in ChEMBL document CHEMBL3988442, “University of Dundee, Small-Polar-MMV Screening Library” (2021).

For this test, the system named is Trypanosoma cruzi. In words: Trypanosoma cruzi phosphomannomutase and mannose-1-phosphate guanylyltransferase assay. The following applies: 10 µM. It counts as functional. More on the design: scale not given: direction of the effect not stated beside the values.
Turning to `Cc1ccc2c(c1)CN(C(=O)C1CCCCC1)C(CN(C)C)CO2` (stereo not given), the Percent Effect is -4.54%.

As for `O=C(O)c1cc2c(nc1O)CC(c1cccs1)CC2=O` (stereo not given), the Percent Effect was -5.5%. Then `Cc1nc(N2CCCC2)nc2c1CCN(C(=O)C1CCCC1)CC2`, with -3.54%; and `Cc1ccc(CC(=O)NCCCNS(C)(=O)=O)cc1`, with -2.56%. With `CSCC(CCO)NC(=O)Nc1cc(C)ccc1C` (stereo not given) the figure was -7.83%; with `COC(=O)c1sccc1S(=O)(=O)N1CCC(Oc2ncccc2Cl)CC1`, 4.9%; with `Cc1cc(-c2cnn(CCNC(=O)C3CCCO3)c2C2CC2)on1` (stereo not given), 5.34%.

For the compound `Cc1ccc(NS(=O)(=O)CC2=NC(=O)n3cccc3C2=O)cc1`, the Percent Effect was 1.97%. Then `CCS(=O)(=O)N1CCc2ccc(NC(=O)Nc3ccc(F)cc3F)cc21`, with 8.58%; and `Cc1csc(C2CCCN(C(=O)c3cnc[nH]3)C2)n1` (stereo not given), with 3.11%. On to `O=C(c1ccc[nH]1)N1CCc2c(COCC3CC3)cncc2C1`, for which the Percent Effect is -4.99%. With `CC(C)c1nn(C)c(N(C)C)c1CNCc1ccccc1CN(C)C` the figure was 1.13%.

Take `c1ccc(-c2noc(CN3CCC(c4ccn[nH]4)CC3)n2)cc1`: the Percent Effect was determined as 3.09%. As for `Cc1ccc(C)c(NC(=O)N(C)Cc2cnn(C)c2)c1`, the Percent Effect is -5.94%. With `COc1ccc(CN(Cc2cncn2C)CC2CCCO2)cc1OC` (stereo not given) the figure was -2.37%. Then `CN(C)C(=O)CC1CC2(CCN(C(=O)N(C)C)CC2)Oc2ccccc21` (stereo not given), with -4.79%; and `Cc1noc(C)c1C(=O)NCC(C)N(C)C` (stereo not given), with -7.71%; and `COc1ccc2c(c1)CC(NC(=O)NCc1cccs1)CO2` (stereo not given), with -5.62%. Then `Cc1cc(C)n(CC2CCCN2C(=O)c2ccc3c(c2)nnn3C)n1` (stereo not given), with -2.94%; and `O=C1[C@@H]2CCN(Cc3ccoc3)C[C@@H]2OCCN1Cc1cccnc1`, with -2.76%. In the case of `CCc1nnc(CN(C)c2nc(C(C)C)nc3c2cnn3C)o1`, the Percent Effect was -3.6%. For the compound `CCOC(=O)NC(CNC(=O)CCc1ccccn1)CC(C)C` (stereo not given), the Percent Effect worked out at 3.62%. With `CC(C)c1nn(C)c(N(C)C)c1CNCCC(=O)NC1CCCC1` the figure was 10.4%.

Regarding `Cc1cnn(CC2CCCN2C(=O)c2cnc3n[nH]c(C)c3c2)c1` (stereo not given), the Percent Effect stood at 2.36%. With `O=C(c1ccnnc1)N1C[C@H]2CCC[C@@]2(COCC2CCOCC2)C1` the figure was 7.72%; with `Cc1nccn1CC1CCCN1S(=O)(=O)Cc1ccccc1` (stereo not given), 3.49%. Then `CC(C)c1n[nH]c(C2CN(C(=O)CCn3ccccc3=O)CCO2)n1` (stereo not given), with -3.18%; and `Cc1ccc(C(NC(=O)CC2CCN(C(C)C)CC2)C(=O)O)cc1` (stereo not given), with 1.74%. With `c1ccc(-c2nnn3c2COC(CNCC2CCOCC2)C3)cc1` (stereo not given) the figure was -0.984%. Take `O=C(c1cncc(N2CCC3(CCNCC3)CC2)n1)N1CCCC1`: the Percent Effect was 5.94%. With `Cc1cc(NC(=O)NCCc2cccs2)n(C)n1` the figure was -8.65%. Then `Cc1nc(-c2ccco2)ccc1C(=O)N1CCCC1Cn1cccn1` (stereo not given), with -0.513%; and `CCOCC1CN(C(=O)CS(C)(=O)=O)Cc2cnn(C)c21` (stereo not given), with -3.28%. For the compound `O=C1CC(c2ccccc2F)c2c(n3ccsc3nc2=O)N1` (stereo not given), the Percent Effect came out at 2.95%.

On to `O=C(c1cccnc1-n1cccn1)N1CCN(CC2CC2)CC1`, for which the Percent Effect was -1.54%. With `COc1cc(C(=O)N(Cc2cnn(C)c2)C(C)C)ccc1OCC(N)=O` the figure was -5.32%; with `Cc1nn(C)c(C)c1C1CCCN1CC(=O)NC(C1CC1)C1CC1` (stereo not given), 4.25%; with `Cc1nc(C2CCCN(C(=O)c3cccc4c3OCO4)C2)no1` (stereo not given), -5.03%. With `COCCNC(=O)C(C)n1cc(Br)cn1` (stereo not given) the figure was 0.492%; with `Cc1nc(CN2CCOC(c3nc(C(C)C)n[nH]3)C2)oc1C` (stereo not given), 2.74%.
